Screening data from PubChem BioAssay.
CHX counter: counter-screen for Shiga toxin inhibitors: cycloheximide protein synthesis inhibition. max response, %. cell reporter, cycloheximide protein synthesis inhibition counterscreen. AID 2314. 12% of 300,000 active; in the data active means max response mostly above about 13%, no sharp cut-off; inactive means mostly below about 14%; further: read at 38.3 µM for the half of the compounds with a filed dose
Pf growth 48h: P. falciparum growth inhibition at 48 hours (one generation). AID 504832. Potency, µM (highest dose often 28.7 µM), usual class: inhibitors. P. falciparum luciferase growth in erythrocytes, 48 h. 5.9% of 310,000 active
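Luminescence readout; reporter = integrated firefly luciferase in P. falciparum. RBC culture at 2% hematocrit, 0.1% parasitemia final, 37 C/5% CO2; decreased signal taken as growth inhibition.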
Pf growth 96h: P. falciparum growth inhibition at 96 hour, primary screen for plastid delayed-death inhibitors. P. falciparum luciferase reporter growth, 96 h. Potency, µM (titrated, usually from 28.7 µM), hits mostly inhibitors. 6.9% of 320,000 active
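Compounds incubated with erythrocytes infected by luciferase-expressing P. falciparum (2% hematocrit, 0.05% parasitemia final) for 96 hours, 37 C in 5% CO2. Growth inhibition scored as decreased luciferase luminescence.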
Shiga toxin inh: Shiga toxin inhibition; Vero cells, Shiga toxin protein synthesis inhibition reporter; inhibition, % at 38.7 µM; 9.2% of 290,000 active; in the data active means inhibition mostly above about 28%, no sharp cut-off; inactive means mostly below about 43%
Of the large screens only hits and unclear results are named; the others gave an inactive call. Shown are actives, neighbours in structure and some others; about 21% of the full set was active somewhere. Unless noted, the call rests on the fitted dose curve; in most records, active means well fitted inhibition curve with a large enough effect; inconclusive means small, poorly fitted or top-dose-only effect, or another doubt; inactive means no such curve, though single readings can be large or run the other way.

O=C(c1ccc(COc2ccc(Cl)cc2)cc1)N1CCCCC1	CHX counter 24, Pf growth 96h inconclusive, Shiga toxin inh 91
COCCNC(=O)c1cc(-c2ccccc2)n(CC2CC(c3ccc(OC)cc3)=NO2)n1 (stereo not drawn)	Pf growth 96h inconclusive (no result: CHX counter, Shiga toxin inh)
Clc1ccc(OCc2nnc(-c3ccccc3Br)o2)cc1	CHX counter 12.0
CC(=O)c1cccc(NC(=O)N2CCCC2C(=O)Nc2cccc(C)c2C)c1 (stereo not drawn)	Pf growth 96h 2.9µM
Cc1c(Cl)cccc1Nc1nc(N)nc(CN2CCc3ccccc3C2)n1	Pf growth 48h 9.3µM (no result: Pf growth 96h)
CCOC(=O)N1CCC(c2nc3ccccc3[nH]2)CC1	Pf growth 96h 9.3µM (no result: Pf growth 48h)
COc1ccccc1NC(=O)c1ccc2c(O)c(S(=O)(=O)c3ccccc3)c(=O)[nH]c2c1	Pf growth 96h 11.7µM
CCOC(=O)c1c(-c2ccccc2)n(C)c2ccc(O)cc12	Pf growth 96h inconclusive (no result: Pf growth 48h)
COc1cccc(N2CCN(S(=O)(=O)c3ccc4c(c3)NC(=O)C(C)C(=O)N4)CC2)c1 (stereo not drawn)	Pf growth 96h inconclusive
O=C(CSc1nnc(NC(=O)c2ccccc2F)s1)NCC1CCCO1 (stereo not drawn)	CHX counter 17, Shiga toxin inh 19
O=C(C[n+]1ccc(C(=O)NCc2ccccc2)cc1)c1ccc2c(c1)OCCO2	none
COc1cccc(NC(=O)N2CCC3(CC2)OCCO3)c1	CHX counter 31.1, Pf growth 96h inconclusive, Shiga toxin inh 60.8
CC(=O)Nc1ccc(SCC(=O)c2cc(C)n(-c3ccccc3F)c2C)cc1	CHX counter 74, Shiga toxin inh 125
CC(C)(C)NC(=O)C(c1ccc(F)cc1)N(Cc1ccccc1Cl)C(=O)c1ccn[nH]1 (stereo not drawn)	Pf growth 48h inconclusive, Pf growth 96h inconclusive
CCOC(=O)c1sc(NC(=O)CCN2C(=O)C3CCCCC3C2=O)cc1C (stereo not drawn)	Pf growth 48h 15µM, Pf growth 96h inconclusive (no result: CHX counter, Shiga toxin inh)
CC[C@H](C)[C@H](NC(=O)CN)C(=O)N[C@@H](CC(C)C)C(=O)NCC(=O)N[C@@H](Cc1ccccc1)C(=O)N[C@H](C(=O)N[C@@H](Cc1ccccc1)C(=O)N[C@H](C(=O)N[C@@H](CC(C)C)C(=O)O)[C@@H](C)O)C(C)C	none (no result: Pf growth 48h, Pf growth 96h)
O=C(c1cc2cc(Cl)ccc2o1)N1CCCCCC1	none (no result: CHX counter, Shiga toxin inh)
COc1cccc(C(=O)c2c[nH]c(C(=O)NCc3cccs3)c2)c1	CHX counter 16, Pf growth 96h inconclusive
CCOCCCn1c(=NC(=O)c2ccco2)c(C(=O)OCC)cc2c(=O)n3cccc(C)c3nc21	Pf growth 96h inconclusive
COc1ccc(Cn2c(=O)oc3ccc(C)cc32)cc1	Pf growth 96h inconclusive
CC(Sc1nnc(-c2cccs2)n1-c1ccccc1)C(=O)NCc1ccc2c(c1)OCO2 (stereo not drawn)	Pf growth 96h 10µM (no result: Pf growth 48h)
N/C(=N\OC(=O)CCC1CCCCC1)c1cccnc1	CHX counter 16.8, Shiga toxin inh 35.4
Oc1c(C(c2ccccc2)N2CCc3ccccc3C2)sc2ncnn12 (stereo not drawn)	Pf growth 48h inconclusive, Pf growth 96h inconclusive
Cc1cccc(NC(=S)Nn2cnnc2)c1C	CHX counter 38, Pf growth 96h inconclusive
CCC(=O)Nc1cc2[nH]c(=O)cc(C)c2cc1C	Pf growth 96h inconclusive
CCCC1(c2ccccc2)NC(=O)N(CC(=O)Nc2cc(S(=O)(=O)N3CCOCC3)ccc2Cl)C1=O (stereo not drawn)	Pf growth 96h 13µM
COc1cc(C(=O)Nc2ccc3c(c2)nc(C)n3C)cc(OC)c1OC	none
COc1cc(C(=O)C(=O)c2ccc(O)c(OC)c2)ccc1O	CHX counter active, Shiga toxin inh 51.5
Cc1ccc(S(=O)(=O)Nc2c(C)nc3nc(C)[nH]n3c2=O)c(C)c1	none
Cc1ccc(NC(=O)c2cc(C(C)(C)C)nn2Cc2ccccc2)cc1	CHX counter 12, Pf growth 48h 8.3µM, Pf growth 96h 9.3µM
O=C(Nc1cccc(Cl)c1Cl)Nn1cnnc1	none
Fc1cccc(F)c1-c1nc(-c2ccncc2)no1	CHX counter 47.6, Shiga toxin inh 85.6
Cc1nn(CC(=O)N(C)c2c(N)n(Cc3ccccc3)c(=O)[nH]c2=O)c(C)c1[N+](=O)[O-]	Pf growth 96h inconclusive (no result: CHX counter, Shiga toxin inh)
O=C(Nc1ccc(Oc2nnc(-c3ccccc3)c3ccccc23)cc1)c1ccccc1	Pf growth 48h 10µM
COc1ccc(C(=O)N[C@H](C(=O)Nc2nc3c(s2)CCCC3)C(C)C)cc1	CHX counter 58.8, Shiga toxin inh 78.7
CC1CCCN(CCC(=O)Nc2ccc3c(c2)CCC3)C1 (stereo not drawn)	none
Cc1nn(C)cc1C(C)NC(=O)c1cc(COc2c(F)cccc2F)on1 (stereo not drawn)	none
Cc1ccccc1-c1nc(-c2ccc(NC(=O)c3cccs3)cc2)no1	CHX counter 46, Pf growth 48h inconclusive, Shiga toxin inh 82
c1ccc(-c2noc(CSc3nc4ccccc4o3)n2)cc1	none
Cc1ccc(-c2nc(-c3cccnc3)no2)c(C)c1	CHX counter 35.9, Pf growth 48h inconclusive, Shiga toxin inh 108.1
O=C(Cc1ccccc1)NNC(=O)C1CCCC1	Pf growth 48h inconclusive
O=C(N/N=C/c1sc(=O)[nH]c1-[n+]1ccccc1)c1ccccc1[O-]	none
CCOc1ccccc1NS(=O)(=O)c1c(C)[nH]c(C)c1C(=O)N1CCCCC1	none
O=C(COc1ccc(S(=O)(=O)NC2CCCCC2)cc1Cl)Nc1ccc2c(c1)OCO2	Pf growth 96h 10µM (no result: Pf growth 48h)
O=C(Nc1ccc2c(c1)CCCN2C(=O)c1cccs1)c1c(F)cccc1Cl	none
CCOC(=O)N1CCc2c(sc3nc(SC(C)C)n(N)c(=O)c23)C1	Pf growth 48h inconclusive, Pf growth 96h 11.7µM
CC(SCc1ccccc1)C(=O)N/N=C/c1ccc2c(c1)OCO2 (stereo not drawn)	none
COc1ccc(C(=O)Nc2ccc3c(c2)C(=O)N(C)C3=O)cc1OC	CHX counter 17, Shiga toxin inh 32
COc1ccccc1N1CCc2c(C)nc3c(OC)cccc3c21	Pf growth 48h 13µM, Pf growth 96h inconclusive
O=C(CSc1nnc(CNC(=O)c2ccc(F)cc2)o1)NCc1ccc2c(c1)OCO2	none
O=C(NCCN1CCOCC1)C1(C(F)(F)F)C/C(=C/CCO)CCCO1 (stereo not drawn)	none (no result: Pf growth 48h, Pf growth 96h)
Clc1ccc(CNCC2CCCO2)cc1 (stereo not drawn)	none
CCCCCn1c(N2CCOCC2)nc2c1c(=O)n(CC(N)=O)c(=O)n2C	Pf growth 48h inconclusive
CC1CCCCC1NC(=O)c1cc2ccccc2o1 (stereo not drawn)	CHX counter 35, Pf growth 96h inconclusive, Shiga toxin inh 35
COc1ccc(OCC(=O)NNC(=S)NC(=O)c2ccc(Br)o2)cc1	none
O=[N+]([O-])c1cccc(C2CC(c3ccccc3)=NN2c2ccccc2)c1 (stereo not drawn)	CHX counter 20, Pf growth 48h inconclusive, Pf growth 96h inconclusive
Cc1ccc(OCCn2c(=O)oc3ccc(C)cc32)cc1	CHX counter 19.7
C=CC(N)CCC(=O)O (stereo not drawn)	none (no result: CHX counter, Shiga toxin inh)
CCOC(=O)CN1C(=O)/C(=C/c2c(F)cccc2Cl)Oc2ccccc21	CHX counter 19, Shiga toxin inh 19 (no result: Pf growth 48h)
